Results: PubChem BioAssay (NCI)
About 79,000 compounds went through this panel and 15% of them were active in at least one assay; those are over-represented in the sample as a whole. Values without a mark were called inactive. Active and inactive are the calls of the source. Rule as the data show it: active = growth inhibition above about 70%; inactive = the rest.

What was measured:
[1] = NCI Yeast Anticancer Drug Screen. Data for the rad50 strain (AID 155);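 also: 0% = growth of vehicle-only cultures of the same strain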; settings: S. cerevisiae rad50 strain growth inhibition, stronger effect = higher value
How it was run: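 A DNA repair-deficient yeast mutant serves as the test organism; compound-induced growth inhibition is calculated against vehicle-treated cells.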

[2] = NCI Yeast Anticancer Drug Screen. Data for the mec2-1 strain (AID 157); settings: S. cerevisiae mec2-1 strain, stronger effect = higher value
How it was run: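 Readout is yeast growth inhibition, normalised to vehicle-treated controls, in the mec2-1 strain exposed to compound.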

[3] = NCI Yeast Anticancer Drug Screen. Data for the sgs1 mgt1 strain (AID 161);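 also: 0% = growth of cultures given vehicle only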; settings: S. cerevisiae sgs1 mgt1 strain, stronger effect = higher value
How it was run: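 Compounds are added to genetically altered yeast, and growth is compared with cultures given vehicle alone to give percent inhibition.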

[4] = NCI Yeast Anticancer Drug Screen. Data for the cln2 rad14 strain (AID 165);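 also: 0% = growth equal to vehicle treated cultures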; settings: S. cerevisiae cln2 rad14 strain, stronger effect = higher value
How it was run: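 Relative to vehicle controls, growth inhibition of compound-treated cln2 rad14 yeast was recorded.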

[5] = NCI Yeast Anticancer Drug Screen. Data for the bub3 strain (AID 167); settings: S. cerevisiae bub3 mutant strain, stronger effect = higher value
How it was run: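 Inhibition values come from growth of compound-treated mutant yeast normalised to vehicle-treated controls.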

[6] = NCI Yeast Anticancer Drug Screen. Data for the mlh1 rad18 strain (AID 175); settings: S. cerevisiae mlh1 rad18 strain growth inhibition, stronger effect = higher value
How it was run: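 Test agents were incubated with a yeast strain of defined genotype (DNA damage repair defect). Inhibition of growth was derived by comparison with vehicle-exposed cultures.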

[7] = at 5.0 µM (retest, dose inferred, filed as 0.5)
[8] = at 50.0 µM (retest, dose inferred, filed as 5.0)

Compound | growth inhibition [1, 7] | growth inhibition [1, 8] | growth inhibition ([1]; at 50.0 µM) | growth inhibition [2, 7] | growth inhibition [2, 8] | growth inhibition ([2]; at 50.0 µM) | growth inhibition [3, 7] | growth inhibition [3, 8] | growth inhibition ([3]; at 50.0 µM) | growth inhibition [4, 7] | growth inhibition [4, 8] | growth inhibition ([4]; at 50.0 µM) | growth inhibition [5, 7] | growth inhibition [5, 8] | growth inhibition ([5]; at 50.0 µM) | growth inhibition [6, 7] | growth inhibition [6, 8] | growth inhibition ([6]; at 50.0 µM)
COc1ccc(O)c(/C=C/[N+](=O)[O-])c1 | 16% | 99% (active) | 99.4% (active) | -1% | 99% (active) | 98.8% (active) | 20% | 99% (active) | 99.1% (active) | 5% | 98% (active) | 99.2% (active) | 41% | 99% (active) | 99.3% (active) | 21% | 99% (active) | 98.9% (active)
ClC1CCCCC1[Se](Cl)(Cl)C1CCCCC1Cl (configuration not stated) | 34% | 98% (active) | 99% (active) | 45% | 100% (active) | 98.7% (active) | 12% | 99% (active) | 99.5% (active) | -15% | 99% (active) | 97.9% (active) | 8% | 99% (active) | 95.6% (active) | 43% | 99% (active) | 98.8% (active)
CCOC(=O)CNC(=O)C1C2c3ccccc3C(c3ccccc32)C1C(=O)O (configuration not stated) | 3% | 38% | 90.3% (active) | 3% | 40% | 95.4% (active) | 0% | 39% | 96% (active) | 1% | 25% | 95.9% (active) | 1% | 45% | 94% (active) | -1% | 32% | 98.5% (active)
C1CN1[PH+](N1CC1)N1CC1.C1CN1[PH+](N1CC1)N1CC1.[I][Pt][I] | 2% | 20% | 66.5% | 0% | 20% | 14.8% | 2% | 30% | 59.8% | 1% | 14% | 21.8% | 2% | 21% | 22.7% | 5% | 44% | 73.8% (active)
CCC[CH2][Sn]1([CH2]CCC)[O]C(=O)c2cccnc2[S]1 | 40% | 95% (active) | 78.4% (active) | 38% | 97% (active) | 78.3% (active) | 55% | 97% (active) | 77% (active) | 31% | 94% (active) | 62.5% | 44% | 97% (active) | 83.5% (active) | 51% | 97% (active) | 79.8% (active)
Oc1c(Cl)c(Cl)c(O)c(Cl)c1Cl | 65% | 97% (active) | 99.2% (active) | 35% | 99% (active) | 99.3% (active) | 37% | 99% (active) | 99.1% (active) | -2% | 80% (active) | 95.7% (active) | 64% | 97% (active) | 99.1% (active) | 47% | 98% (active) | 98.8% (active)
NC(=O)c1cc([N+](=O)[O-])c(Cl)c([N+](=O)[O-])c1Cl | 34% | 65% | 88.9% (active) | 41% | 78% (active) | 86.7% (active) | 83% (active) | 98% (active) | 91.5% (active) | 91% (active) | 100% (active) | 90.3% (active) | 66% | 97% (active) | 88.2% (active) | 39% | 61% | 88.3% (active)
O=Cc1ccccc1O.O=Cc1ccccc1O.[O]=[Mo]=[O] | 5% | 29% | 11.8% | -1% | 36% | 3.65% | 8% | 41% | 8.2% | -7% | 16% | 42% | -3% | 34% | -5.6% | 2% | 46% | 2.45%
[Cl][Pt][Cl].c1ccc([AsH](CC[AsH](c2ccccc2)c2ccccc2)c2ccccc2)cc1 | 99% (active) | 99% (active) | 98.8% (active) | 99% (active) | 99% (active) | 99.4% (active) | 99% (active) | 99% (active) | 98.8% (active) | 98% (active) | 98% (active) | 98.6% (active) | 99% (active) | 99% (active) | 99.2% (active) | 99% (active) | 99% (active) | 99.2% (active)
